Calls of active or inactive are those of the source. Rule for the calls: active = hit-call score of the fitted dose curve at least 0.9, where 1 is the maximum; inactive = score below 0.9.
Key:
[1] = molecular target: Bile acid receptor (Homo sapiens) (UniProt Q96RI1); test: ATG_IR1_CIS: Attagene CIS-FACTORIAL HepG2 Assay for human Nuclear Receptor Subfamily 1 Group H Member 4 (NR1H4), IR1 submotif (AID 2282946); conditions: IR1 reporter transcription, actives raise or lower the signal
How it was run: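 Readout: reporter transcript levels by RT-PCR with fluorescent capillary electrophoresis, from HepG2 cells transiently transfected with multiplexed cis-regulated reporters and dosed 24 h. Gain- or loss-of-signal fitted versus DMSO negative control.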

[2] = ATG_ISRE_CIS: Attagene CIS-FACTORIAL HepG2 Assay for human Interferon Regulatory Factor 1 (IRF1) binding to an Interferon-Stimulated Response Element (ISRE) (AID 2282948); conditions: HepG2 ISRE cis-reporter (Attagene), mRNA transcription readout; actives raise or lower the signal
How it was run: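 Signal reflects induction or loss of ISRE-linked reporter mRNA in transiently transfected HepG2 cells after a 24 h treatment, detected by fluorescent RT-PCR fragments on capillary electrophoresis and normalised to DMSO.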

[3] = ATG_M_32_CIS: Attagene CIS-FACTORIAL HepG2 Assay for M32 Transcription Factor (Internal Marker) (AID 2282949); conditions: HepG2 Attagene cis-factorial M32 reporter, mRNA; actives raise or lower the signal;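 note: background control marker of the multiplexed CIS panel rather than a real target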
How it was run: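 Transient MRTU transfection of HepG2; 24 h compound treatment; TriZol RNA, oligo(dT) RT, reporter PCR, 6-FAM primer extension, HpaI cut, CE. Gain/loss of signal vs DMSO.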

[4] = ATG_M_06_CIS: Attagene CIS-FACTORIAL HepG2 Assay for M06 Transcription Factor (Internal Marker) (AID 2282950); conditions: HepG2 Attagene CIS-FACTORIAL M06 internal marker reporter; actives raise or lower the signal
How it was run: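 HepG2 cells transiently transfected with cis-regulated multiple reporter transcription units were exposed to chemical for 24 h; reporter mRNA was quantified by RT-PCR, 6-FAM primer labelling, HpaI digestion and capillary electrophoresis, fitted bidirectionally against DMSO.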

[5] = molecular target: Hypoxia-inducible factor 1-alpha (Homo sapiens) (UniProt Q16665); test: ATG_HIF1a_CIS: Attagene CIS-FACTORIAL HepG2 Assay for human Hypoxia Inducible Factor 1 (HIF1A) (AID 2282951); conditions: HepG2 Attagene cis-factorial HIF1a reporter transcription; actives raise or lower the signal
How it was run: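 Dosed 24 h, transfected HepG2 cells yielded total RNA whose reporter transcripts were RT-PCR-amplified and sized by capillary electrophoresis using fluorescent labelling; DMSO defined baseline, with gain and loss of signal both fitted.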

[6] = molecular target: Hepatocyte nuclear factor 6 (Homo sapiens) (UniProt Q9UBC0); test: ATG_HNF6_CIS: Attagene CIS-FACTORIAL HepG2 Assay for human Hepatocyte Nuclear Factor 6 (HNF6) (AID 2282952); conditions: HepG2 Attagene cis-factorial HNF6 reporter transcription; actives raise or lower the signal
How it was run: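 First, HepG2 cells were transfected with the multiplexed cis reporter library and dosed with chemical for 24 h. Next, RNA was reverse-transcribed, PCR-amplified and fluorescently labelled. Finally, HpaI-digested fragments were read by capillary electrophoresis.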

[7] = molecular target: Heat shock factor protein 1 (Homo sapiens) (UniProt Q00613); test: ATG_HSE_CIS: Attagene CIS-FACTORIAL HepG2 Assay for human Heat Shock Transcription Factor 1 (HSE) (AID 2282953); conditions: HepG2 HSE cis-reporter, Attagene RNA transcription; actives raise or lower the signal
How it was run: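 HepG2 cells transiently transfected with multiple reporter transcription units under cis-regulatory promoter control, measuring endogenous transcription factor activity. After 24 h chemical exposure, reporter mRNA quantified by RT-PCR, fluorescent labelling, HpaI digestion and capillary electrophoresis; bidirectional fit versus DMSO.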

[8] = ATG_MRE_CIS: Attagene CIS-FACTORIAL HepG2 Assay for human Metal Responsive Element (MRE) (AID 2282954); conditions: HepG2 MRE cis-reporter transcription, Attagene multiplex; actives raise or lower the signal
How it was run: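 Readout: capillary electrophoresis of 6-FAM-labelled, HpaI-digested RT-PCR reporter products. System: HepG2 cells carrying transient multiplexed cis reporters, dosed 24 h. Analysis: bidirectional fit, DMSO baseline.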

[9] = ATG_PBREM_CIS: Attagene CIS-FACTORIAL HepG2 Assay for human Phenobarbital-responsive Enhancer Module (PBREM) (AID 2282955); conditions: HepG2 PBREM cis-reporter, Attagene multiplexed transcription; actives raise or lower the signal
How it was run: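 Transfected liver-derived HepG2 cells exposed 24 h; PBREM reporter transcript quantified via RT-PCR and capillary electrophoresis, with activity in either direction referenced to DMSO.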

[10] = molecular target: Paired box protein Pax-6 (Homo sapiens) (UniProt P26367); test: ATG_Pax6_CIS: Attagene CIS-FACTORIAL HepG2 Assay for human Paired Box 6 (PAX6) (AID 2282956); conditions: HepG2 CIS-FACTORIAL PAX6 reporter transcription, RNA readout; actives raise or lower the signal
How it was run: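 Values derive from bidirectional curve fitting of reporter mRNA signal relative to DMSO. HepG2 cells bearing transfected cis-regulated MRTUs were exposed for 24 h; transcripts were read by RT-PCR and capillary electrophoresis.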

[11] = ATG_PXRE_CIS: Attagene CIS-FACTORIAL HepG2 Assay for human Pregnane X Receptor Element (PXRE) (AID 2282957); conditions: HepG2 Attagene CIS-FACTORIAL PXRE reporter, mRNA; actives raise or lower the signal
How it was run: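 After a 24 h chemical incubation, total RNA from transfected HepG2 cells was reverse-transcribed and reporter cDNA amplified, FAM-labeled, HpaI-digested and sized by capillary electrophoresis. DMSO served as baseline for bidirectional curve fitting.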

[12] = ATG_PPRE_CIS: Attagene CIS-FACTORIAL HepG2 Assay for human Peroxisome Proliferator-activated Response Element (PPRE) (AID 2282958); conditions: HepG2 PPRE cis-element reporter, Attagene transcription factor profiling; actives raise or lower the signal
How it was run: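 Measured endpoint: PPRE-controlled reporter mRNA, detected by RT-PCR and capillary electrophoresis fluorescence, from transiently transfected HepG2 cells 24 h after dosing. Curves fitted in both directions using DMSO baseline.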

[13] = ATG_RORE_CIS: Attagene CIS-FACTORIAL HepG2 Assay for human RAR-related Orphan Receptor Element (RORE) (AID 2282959); conditions: HepG2 Attagene cis-factorial RORE reporter, mRNA; actives raise or lower the signal
How it was run: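 Transiently transfected HepG2 reporter cells were treated 24 h. Reporter transcripts were detected by RT-PCR and capillary electrophoresis, with bidirectional fitting against DMSO.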

[14] = ATG_Sox_CIS: Attagene CIS-FACTORIAL HepG2 Assay for human SRY-box transcription factor (SOX) (AID 2282960); conditions: HepG2 Attagene cis-factorial SOX reporter, mRNA; actives raise or lower the signal
How it was run: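 Gain- or loss-of-signal endpoint, fitted bidirectionally with DMSO as negative control. Based on reporter mRNA from transfected HepG2 cells harvested 24 h post-treatment and quantified via RT-PCR and capillary electrophoresis.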

[15] = molecular target: Transcription factor Sp1 (Homo sapiens) (UniProt P08047); test: ATG_Sp1_CIS: Attagene CIS-FACTORIAL HepG2 Assay for human Specificity Protein 1 (Sp1) (AID 2282961); conditions: HepG2 Sp1 cis-reporter transcription, actives raise or lower the signal
How it was run: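 Endpoint reflects endogenous Sp1 transcriptional activity, not an exogenous fusion protein: HepG2 cells with transfected cis-regulated reporters, 24 h dosing, RT-PCR/capillary electrophoresis mRNA read-out, DMSO-normalised bidirectional fit.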

[16] = ATG_SREBP_CIS: Attagene CIS-FACTORIAL HepG2 Assay for human Sterol Regulatory Element Binding (SREBP) (AID 2282962); conditions: HepG2 Attagene cis-factorial SREBP reporter, mRNA; actives raise or lower the signal
How it was run: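 Values derive from bidirectional curve fitting with DMSO as baseline. The underlying measurement is reporter mRNA from cis-element-regulated units in transiently transfected HepG2, quantified by RT-PCR and capillary electrophoresis after 24 h exposure.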

[17] = molecular target: Signal transducer and activator of transcription 3 (Homo sapiens) (UniProt P40763); test: ATG_STAT3_CIS: Attagene CIS-FACTORIAL HepG2 Assay for human Signal Transducer and Activator of Transcription 3 (STAT3) (AID 2282963); conditions: HepG2, Attagene cis-factorial STAT3 reporter transcription; actives raise or lower the signal
How it was run: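 Uses human liver HepG2 transiently carrying cis-regulated reporter transcription units. Following 24 h dosing, reporter mRNA induction was detected by RT-PCR and capillary electrophoresis, analysed bidirectionally versus DMSO.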

[18] = ATG_GRE_CIS: Attagene CIS-FACTORIAL HepG2 Assay for human Glucocorticoid Response Elements (GRE) (AID 2282947); conditions: HepG2 GRE cis-reporter, Attagene multiplex mRNA; actives raise or lower the signal
How it was run: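 HepG2, transient cis-reporter transfection, 24 h. Reporter mRNA: RT-PCR then CE, fluorescence. Fit both directions vs DMSO.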

[19] = ATG_TA_CIS: Attagene CIS-FACTORIAL HepG2 Assay for human TA Basal Promoter (AID 2282964); conditions: HepG2 Attagene CIS-factorial TA basal promoter reporter; actives raise or lower the signal
How it was run: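 HepG2 cells transiently transfected with multiplexed cis-promoter reporter units, dosed 24 h. Reporter mRNA measured by RT-PCR, 6-FAM labelling, HpaI digestion and capillary electrophoresis; bidirectional fit versus DMSO baseline, serving as background control.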

Measured: AC50

Transcription factor Sp1 (Homo sapiens), sequence (P08047 whole entry, looked up, the tested form may be a part): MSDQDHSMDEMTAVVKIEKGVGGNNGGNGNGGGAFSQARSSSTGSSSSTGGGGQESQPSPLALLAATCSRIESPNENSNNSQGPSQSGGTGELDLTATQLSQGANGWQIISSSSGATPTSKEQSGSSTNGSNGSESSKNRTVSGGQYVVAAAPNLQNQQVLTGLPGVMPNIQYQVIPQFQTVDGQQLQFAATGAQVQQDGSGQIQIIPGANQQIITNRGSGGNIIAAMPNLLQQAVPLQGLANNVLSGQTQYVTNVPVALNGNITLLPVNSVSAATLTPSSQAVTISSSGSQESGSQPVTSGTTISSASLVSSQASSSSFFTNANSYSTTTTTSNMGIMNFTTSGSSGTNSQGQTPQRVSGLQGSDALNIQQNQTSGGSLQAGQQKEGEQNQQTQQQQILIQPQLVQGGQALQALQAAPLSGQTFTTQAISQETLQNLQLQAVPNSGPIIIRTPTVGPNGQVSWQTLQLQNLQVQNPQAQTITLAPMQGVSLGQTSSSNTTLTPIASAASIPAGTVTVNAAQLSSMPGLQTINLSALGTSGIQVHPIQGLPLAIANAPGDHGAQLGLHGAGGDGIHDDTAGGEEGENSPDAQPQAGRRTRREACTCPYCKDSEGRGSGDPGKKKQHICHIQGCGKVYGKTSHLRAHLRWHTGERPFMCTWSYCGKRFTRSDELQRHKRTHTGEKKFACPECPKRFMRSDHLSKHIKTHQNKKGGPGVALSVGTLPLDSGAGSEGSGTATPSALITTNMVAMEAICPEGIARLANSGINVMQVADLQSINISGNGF
Bile acid receptor (Homo sapiens), sequence (Q96RI1 whole entry, looked up): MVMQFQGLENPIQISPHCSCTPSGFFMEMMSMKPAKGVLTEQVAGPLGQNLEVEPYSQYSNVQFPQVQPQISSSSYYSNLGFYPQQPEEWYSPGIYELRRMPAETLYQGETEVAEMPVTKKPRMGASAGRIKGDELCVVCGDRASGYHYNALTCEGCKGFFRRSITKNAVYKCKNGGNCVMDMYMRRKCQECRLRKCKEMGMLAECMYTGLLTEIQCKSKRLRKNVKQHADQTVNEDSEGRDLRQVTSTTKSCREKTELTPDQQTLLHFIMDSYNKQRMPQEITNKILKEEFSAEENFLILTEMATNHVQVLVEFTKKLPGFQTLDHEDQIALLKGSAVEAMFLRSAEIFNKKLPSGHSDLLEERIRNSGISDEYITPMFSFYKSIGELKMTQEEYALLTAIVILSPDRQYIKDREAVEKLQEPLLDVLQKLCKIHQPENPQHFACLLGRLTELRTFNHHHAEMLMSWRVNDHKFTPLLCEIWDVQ
Heat shock factor protein 1 (Homo sapiens), sequence (Q00613 whole entry, looked up): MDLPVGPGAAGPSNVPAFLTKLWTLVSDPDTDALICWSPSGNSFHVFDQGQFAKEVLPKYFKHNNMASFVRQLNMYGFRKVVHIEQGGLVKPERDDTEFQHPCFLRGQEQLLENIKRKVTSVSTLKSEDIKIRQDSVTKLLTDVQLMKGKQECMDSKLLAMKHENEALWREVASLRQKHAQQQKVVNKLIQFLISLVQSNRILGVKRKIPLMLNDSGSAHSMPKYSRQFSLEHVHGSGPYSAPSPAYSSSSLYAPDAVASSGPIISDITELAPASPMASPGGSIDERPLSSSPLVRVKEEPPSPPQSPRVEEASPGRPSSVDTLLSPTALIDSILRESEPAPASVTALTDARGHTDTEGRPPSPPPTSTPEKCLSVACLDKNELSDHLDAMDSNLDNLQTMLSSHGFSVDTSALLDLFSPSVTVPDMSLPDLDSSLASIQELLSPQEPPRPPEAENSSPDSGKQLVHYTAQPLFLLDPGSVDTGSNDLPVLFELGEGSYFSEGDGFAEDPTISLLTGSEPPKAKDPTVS
Paired box protein Pax-6 (Homo sapiens), sequence (P26367 whole entry, looked up): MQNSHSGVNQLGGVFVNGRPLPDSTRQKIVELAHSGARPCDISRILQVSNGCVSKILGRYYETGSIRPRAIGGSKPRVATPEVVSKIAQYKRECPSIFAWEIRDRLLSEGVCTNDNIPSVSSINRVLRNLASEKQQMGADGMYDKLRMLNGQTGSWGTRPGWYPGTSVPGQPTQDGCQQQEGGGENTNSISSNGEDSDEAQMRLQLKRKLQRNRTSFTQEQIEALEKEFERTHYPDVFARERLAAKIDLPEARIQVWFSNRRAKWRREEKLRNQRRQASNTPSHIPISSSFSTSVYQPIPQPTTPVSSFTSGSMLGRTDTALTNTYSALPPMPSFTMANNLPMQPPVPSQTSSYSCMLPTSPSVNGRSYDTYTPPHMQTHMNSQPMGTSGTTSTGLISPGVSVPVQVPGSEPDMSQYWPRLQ
Hypoxia-inducible factor 1-alpha (Homo sapiens), sequence (Q16665 whole entry, looked up): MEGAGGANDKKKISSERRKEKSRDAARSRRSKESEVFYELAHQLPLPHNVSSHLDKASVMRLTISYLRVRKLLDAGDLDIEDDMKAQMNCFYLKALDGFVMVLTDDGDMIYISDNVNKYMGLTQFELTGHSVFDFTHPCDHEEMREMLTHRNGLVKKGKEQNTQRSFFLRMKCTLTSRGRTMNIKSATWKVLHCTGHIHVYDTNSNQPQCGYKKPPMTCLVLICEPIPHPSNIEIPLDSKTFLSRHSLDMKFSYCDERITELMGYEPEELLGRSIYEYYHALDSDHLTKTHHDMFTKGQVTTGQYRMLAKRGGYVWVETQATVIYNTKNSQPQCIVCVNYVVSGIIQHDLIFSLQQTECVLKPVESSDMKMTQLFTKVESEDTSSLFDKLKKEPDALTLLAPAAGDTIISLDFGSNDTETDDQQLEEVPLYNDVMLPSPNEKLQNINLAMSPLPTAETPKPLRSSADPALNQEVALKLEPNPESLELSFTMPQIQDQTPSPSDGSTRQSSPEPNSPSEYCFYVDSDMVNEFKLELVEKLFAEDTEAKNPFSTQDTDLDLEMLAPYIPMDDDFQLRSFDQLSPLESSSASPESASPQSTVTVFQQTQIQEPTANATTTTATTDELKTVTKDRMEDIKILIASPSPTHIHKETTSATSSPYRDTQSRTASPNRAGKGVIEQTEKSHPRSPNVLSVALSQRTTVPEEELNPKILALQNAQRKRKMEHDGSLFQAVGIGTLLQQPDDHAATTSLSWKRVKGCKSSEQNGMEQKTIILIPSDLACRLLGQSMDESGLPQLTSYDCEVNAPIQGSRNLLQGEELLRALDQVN
Signal transducer and activator of transcription 3 (Homo sapiens), sequence (P40763 whole entry, looked up): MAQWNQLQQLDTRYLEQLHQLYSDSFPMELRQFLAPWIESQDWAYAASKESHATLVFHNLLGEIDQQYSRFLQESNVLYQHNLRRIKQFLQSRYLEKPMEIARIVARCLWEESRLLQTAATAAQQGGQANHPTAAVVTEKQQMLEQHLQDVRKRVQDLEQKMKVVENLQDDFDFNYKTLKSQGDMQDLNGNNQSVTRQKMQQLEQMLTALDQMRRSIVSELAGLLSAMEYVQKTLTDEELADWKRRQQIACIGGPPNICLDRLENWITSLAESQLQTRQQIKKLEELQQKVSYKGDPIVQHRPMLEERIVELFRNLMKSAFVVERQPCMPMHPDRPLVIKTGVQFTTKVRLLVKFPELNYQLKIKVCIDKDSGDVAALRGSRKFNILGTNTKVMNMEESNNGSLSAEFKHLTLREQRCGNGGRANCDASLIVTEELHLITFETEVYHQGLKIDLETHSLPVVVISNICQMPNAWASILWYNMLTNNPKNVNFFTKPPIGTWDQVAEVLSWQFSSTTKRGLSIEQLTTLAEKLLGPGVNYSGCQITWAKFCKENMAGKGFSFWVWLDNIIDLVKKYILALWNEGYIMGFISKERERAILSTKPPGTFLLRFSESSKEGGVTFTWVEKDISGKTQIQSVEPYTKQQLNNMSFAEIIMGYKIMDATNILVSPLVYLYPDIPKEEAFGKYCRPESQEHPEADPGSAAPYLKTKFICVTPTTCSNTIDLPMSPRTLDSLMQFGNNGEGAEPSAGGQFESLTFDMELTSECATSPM
Hepatocyte nuclear factor 6 (Homo sapiens), sequence (Q9UBC0 whole entry, looked up, the tested form may be a part): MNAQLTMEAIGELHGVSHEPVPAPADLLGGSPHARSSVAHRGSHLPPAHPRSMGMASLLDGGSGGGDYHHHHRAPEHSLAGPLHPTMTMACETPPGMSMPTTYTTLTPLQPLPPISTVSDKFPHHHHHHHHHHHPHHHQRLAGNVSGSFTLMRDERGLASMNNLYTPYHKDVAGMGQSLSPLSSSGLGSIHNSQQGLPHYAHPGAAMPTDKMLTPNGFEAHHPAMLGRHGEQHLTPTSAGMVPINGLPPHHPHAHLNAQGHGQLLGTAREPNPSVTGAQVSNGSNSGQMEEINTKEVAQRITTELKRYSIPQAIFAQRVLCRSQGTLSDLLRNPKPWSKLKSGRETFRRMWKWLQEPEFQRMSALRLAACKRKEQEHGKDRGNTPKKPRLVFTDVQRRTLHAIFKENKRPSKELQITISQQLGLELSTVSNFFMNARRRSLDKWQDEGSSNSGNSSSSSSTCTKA

Cc1c(O)cccc1O
active: [11] 127 µM
not listed: [18] | [19]
inactive: all other assays above

CCCCOCCOCCOC(C)=O
not listed: [1] | [7] | [17]
inactive: all other assays above

CC(C)(C)C1CCC(=O)CC1
active: [7] 156 µM | [19] 152 µM
not listed: [9] | [10]
inactive: all other assays above

CC(=O)c1ccc(S(=O)(=O)NC(=O)NC2CCCCC2)cc1
active: [11] 100 µM
not listed: [5] | [9] | [13] | [15]
inactive: all other assays above

CCc1cccc(C)c1N(C(=O)CS(=O)(=O)O)C(C)COC (stereo not drawn)
active: [11] 29.2 µM
not listed: [7] | [13]
inactive: all other assays above

C[Si]1(C)O[Si](C)(C)O[Si](C)(C)O[Si](C)(C)O[Si](C)(C)O1
active: [11] 27.2 µM
not listed: [1]
inactive: all other assays above

O=C(O)/C=C/c1ccccc1
not listed: [7] | [9] | [16]
inactive: all other assays above

CCCCCCCC(=O)OCC
not listed: [9] | [15] | [16]
inactive: all other assays above

COC(=O)c1ccc(C(=O)OC)c(C(=O)OC)c1
not listed: [1] | [16]
inactive: all other assays above

C=C(C)C(=O)OCCCCCCCCCCCC
active: [11] 30.9 µM
not listed: [1]
inactive: all other assays above

CCCCCCCCCC[N+](C)(CCCCCCCCCC)CCC[Si](OC)(OC)OC
active: [18] 18.4 µM | [2] 17.4 µM | [3] 20.2 µM | [6] 11 µM | [9] 19.3 µM | [11] 3.94 µM | [12] 19.9 µM | [13] 18.2 µM | [16] 17 µM | [17] 18.1 µM
inactive: [4] | [5] | [7] | [8] | [10] | [14] | [19]

CC(=O)OC(C)c1ccccc1 (stereo not drawn)
active: [11] 37.6 µM
not listed: [1] | [6] | [7] | [10] | [12]
inactive: all other assays above

Reference: PubChem BioAssay (EPA / NIEHS)
